Luciferase inh – Firefly luciferase inhibition profiling of diverse chemical library using quantitative high-throughput screening; Luciferin 4-monooxygenase (Photinus pyralis), P08659; purified P. pyralis luciferase, luminescence, biochemical; Potency, µM (highest dose often 115 µM), hits mostly inhibitors; hit rate 2.5% among 76,000; AID 1347043, 2019; note: nearly all actives have a fitted effect of over 65% in size
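Cell-free enzyme assay, 10nM P. pyralis luciferase, luciferin and ATP each at 10uM. Inhibition profiled over a 6-point titration, read as luminescence.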
NPR1 antag – Natriuretic polypeptide receptor (hNpr1) antagonism - Primary qHTS; Atrial natriuretic peptide receptor 1 (Homo sapiens), P16066; HEK293 hNpr1 GloSensor cGMP, ANP-stimulated luminescence; Potency, µM (doses to about 46.3 µM), for the others: top-dose activity change, negative = inhibition, usual class: inhibitors; hit rate 1.6% among 76,000; AID 1347048, 2019; calls by dose curve; note: nearly all actives have a fitted effect of over 60% in size
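HEK293 cells stably expressing human Npr1 and cGMP GloSensor pGS-40F, loaded 2 h with 2% GloSensor reagent, given compound 30 min at room temperature. Luminescence read before and 20 min after 0.1 nM hNppA.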
NIH3T3 tox – Cytotoxic Profiling in NIH 3T3 Cell Line of Diverse Libraries Using Quantitative High-Throughput Screening; NIH 3T3 viability, CellTiter-Glo ATP luminescence, 48-72 h; Potency, µM (series often up to 96.7 µM), for inactives: top-dose activity change, negative = cytotoxicity, most hits filed as inhibitors; hit rate 4.3% among 94,000; AID 1345082, 2018; note: nearly all actives have a fitted effect of over 55% in size
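ATP-dependent luminescence (CellTiter-Glo) served as the viability signal for NIH 3T3 cells treated with compound for 48 or 72 hr at 37 °C.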
HEK cytotox – Cytotoxic Profiling in HEK 293 Cell Line of Diverse Libraries Using Quantitative High-Throughput Screening; hit rate 6.6% among 94,000; Potency, µM (highest dose often 115 µM), for the others: at the top dose activity change, negative = cytotoxicity, actives largely listed as inhibitors; HEK 293 viability, ATP luminescence (CellTiter-Glo), 48-72 h; AID 1345083, 2018; note: nearly all actives have a fitted effect of over 60% in size
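Viability of HEK 293 cells, plated at 250 cells/well, was judged by cellular ATP after compound treatment for 48 or 72 hr. Luminescence was imaged 10 min after CellTiter-Glo addition at room temperature.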
The depositor's hits bear a star; i = inactive; ? = inconclusive; · = no result given; [ ] = dose if it differs, or a comment. Sampled rows, rich in hits. Any-hit rate of the full collection: about 11%. Unless noted, calls come from the whole dose curve; as a rule, active = well fitted curve in the direction sought with a large enough effect; inconclusive = small, poorly fitted or top-dose-only effect, or another doubt; inactive = no such curve, though single readings can be large; an effect the other way counts as inactive or inconclusive. % is set by controls: 0 for no effect and ±100 for the full control effect; potency is the fitted concentration of half-maximal effect.

SMILES	Luciferase inh	NPR1 antag	NIH3T3 tox	HEK cytotox
COc1cccc(-c2ccc(C(=O)N3CCC(NC(=O)Nc4ccc(Cl)cc4)CC3)cc2)c1	·	·	28µM*	10µM*
CN1CCCC2(Cc3ccccc3CN(C(=O)CCCC(=O)O)C2)C1 (stereo not drawn)	·	·	i	i
CN(C(=O)c1cccc(Cl)c1)C1CCCc2ccccc21 (stereo not drawn)	i	-14%[70.6 µM]	?	71µM*
Oc1ccccc1-c1cnc2n[nH]c(-c3ccc4c(c3)OCO4)c2n1	?	-19%[70.6 µM]	?	?
O=C(NCc1cccs1)C1CCCN1C(=O)c1cccc(-c2ccccn2)c1 (stereo not drawn)	·	·	-25%	-12%
O=C(NCCc1ccccc1F)c1ccc2nnc(C3CC3)n2c1	·	·	-27%[138 µM]	?
C[S+](=O)([O-])N1CCc2nc(-c3ccc(Cl)cc3)nc(-c3ccccc3)c2C1	i	2%	-17%	-1%
COc1cc(NC(=S)N[C@H]2CO[C@H]3[C@@H]2OC[C@@H]3n2nnnc2Oc2cccc(N3CCOCC3)c2)cc(OC)c1	i	5%	-24%	-27%
Cc1ccc(S(=O)(=O)N2CCCC(CCC(=O)O)C2)cc1 (stereo not drawn)	i	1%	?	7%
COc1ccc(-n2c(=O)c(C(=O)NCCCc3ccccc3)nc3cccnc32)cc1	·	·	-9%	i
COc1ccc(C(=O)N2CCC3(CC2)CC(=O)c2ccc(Cl)cc2O3)cc1	i	-10%	?	50µM*
Cn1cnc(C(=O)N2CCC(Cc3ccc(COc4cccc(F)c4)cc3)CC2)c1	·	·	?	16µM*
COc1ccc(C(=O)N2CCCN(c3cc(-c4ccc(F)cc4)[nH]n3)CC2)cc1	i	?	?	?
CCN1c2cc(C(=O)Nc3ccc(N(C)C)cc3)ccc2C(=O)N2CCCCCC21 (stereo not drawn)	18µM*	-8%	?	40µM*
O=C(c1cccs1)N1CCc2[nH]nc(-c3cccc(F)c3)c2C1	i	-13%	?	28µM*
CC(C)N1CCN(C(=O)CCC[C@@H]2[C@H]3CCCN4CCC[C@@H](CN2Cc2ccccc2)[C@@H]34)CC1	i	1%	?	?
O=C(NCc1ccccc1)C1(c2ccc(Cl)cc2)CCOCC1	·	·	?	-25%[172 µM]
COc1ccc(CNC(=O)C2CCCN(c3nccc(Nc4ccccc4F)n3)C2)cc1 (stereo not drawn)	·	·	10µM*	28µM*
NC(=O)c1cccc(CN2CCC3(Cc4ccccc4N(C(=O)c4ccc(Cl)cc4)C3)C2)c1 (stereo not drawn)	·	·	?	35µM*
O=C(c1cc(Cl)ccc1F)N1CCC(Cc2nc(-c3cnccn3)no2)CC1	i	0%	?	?
Cc1noc(C)c1-c1cc2c(cc(C)n2C)c(Nc2ccncn2)n1	i	-18%[70.6 µM]	20µM*	?
O=C(c1ccsc1)N1CCC2(CC1)NCCc1c2[nH]c2ccccc12	i	-1%	-23%	?
O=C(NCc1ccccc1Cl)C1CCCCN1Cc1ccc(-c2ccsc2)cc1 (stereo not drawn)	·	·	28µM*	35µM*
O=C(NCc1ccccn1)c1ccc(-c2ccc(N3CCCCC3)nc2)cc1	?	-26%	?	22µM*
COc1cccc(CNC(=O)c2cn3cc(-c4ccc(C(F)(F)F)cc4)sc3n2)c1	·	·	-14%	-3%
SMILES	Luciferase inh	NPR1 antag	NIH3T3 tox	HEK cytotox
Cn1cc(-c2cn(C)c(=O)n3cc(CNc4ccccc4)nc23)cn1	?	2%[70.6 µM]	?	-28%[172 µM]
O=C(c1cnc2c(c1)N(C(=O)CCc1ccccc1)CCC2)N1CCC(c2ccccc2)CC1	i	5%	?	79µM*
O=C(c1ccc2nc[nH]c2c1)N1CCCN(c2cc(-c3ccc(Br)cc3)[nH]n2)CC1	i	-17%	-25%	?
COc1cc2c(cc1CN1CCN(c3ccc(C#N)cc3)C(=O)C1)CCC2	i	-5%	-28%	-21%
COc1cccc(-c2noc(CCCc3nc(C4CCOC4)no3)n2)c1 (stereo not drawn)	i	-3%	-23%	-2%
O=C(NCc1cccc(C(F)(F)F)c1)C1CCCN(c2ccnc3ccnn23)C1 (stereo not drawn)	·	·	?	45µM*
CCc1nncn1C1CCN(S(=O)(=O)c2cc(OC)ccc2OC)CC1	i	-8%	0%	1%
CCC(=O)Nc1ccc(-c2c(-c3ccc(C)cc3)nn(-c3ccc(F)cc3)c2OC(C)=O)cc1	i	-18%	28µM*	45µM*
O=C(NCC1CCCCC1)c1cc(-c2ccc(F)cc2)c2nncn2n1	·	·	6.3µM*	?
COc1cccc([S+](=O)([O-])N2CCC3(CC2)CC(=O)Nc2ccccc2O3)c1	i	-3%	-16%	50µM*
COC[C@@H]1CN(C(=O)Cc2c[nH]c3ccccc23)C[C@H]1c1nc(C)no1	i	3%	-3%	4%
Cc1ccc(Nc2ccnc(N3CCC(C(=O)Nc4ccccc4Cl)CC3)n2)cc1	·	·	40µM*	?
CNc1nccc(N2CCC(CC(=O)NCc3cccc(OC)c3OC)CC2)n1	i	2%	?	?
CC(C)OC(=O)N1CCC(Oc2ccc3c(cnn3CCC(=O)O)c2)CC1	i	1%[70.6 µM]	?	4%[172 µM]
Cc1cc(C)c(CNC(=O)c2nc(-c3ccnn3C)cc3c2ccn3C(C)C)c(=O)[nH]1	i	-1%[70.6 µM]	89µM*	?
O=C(c1ccccc1)N1C[C@@H]2C[C@H](C1)c1ccc(NS(=O)(=O)c3cccc(F)c3)c(=O)n1C2	i	1%	-5%	-2%
O=C(NC1CCCN(c2ccnc3ccnn23)C1)c1ccc(C(F)(F)F)cc1 (stereo not drawn)	·	·	?	28µM*
Cc1noc(C)c1CN1CC(N2CC(C(=O)NCc3ccccc3)CC2=O)C1 (stereo not drawn)	·	·	-5%	0%
COc1ccc(Cn2c(=O)c(C(=O)N3CCN(C(=O)c4ccccc4Cl)CC3)nc3cccnc32)cc1	·	·	-13%	-20%
COc1ccccc1CNC(=O)C1CCN(C(=O)c2nnn3c2COC(c2ccc(C)cc2)C3)CC1 (stereo not drawn)	18µM*	-2%	-18%	-18%
COCCN1Cc2ccc(NCC(C)C)nc2C(C)(C(=O)Nc2ccccc2)C1 (stereo not drawn)	i	-12%[70.6 µM]	?	?
O[C@@H]1C[C@@H](c2nc(-c3ccccc3)no2)N(Cc2ncc[nH]2)C1	22µM*	3%[70.6 µM]	-10%[174 µM]	-8%[172 µM]
COC1CCN(c2ccc3nnc(-c4ccccn4)n3n2)CC1	i	6%[70.6 µM]	50µM*	-10%[172 µM]
CC1=C[C@@H](CNS(=O)(=O)c2cccs2)[C@H](C(C)C)C[C@H]1CC(=O)NCCN1CCOCC1	i	2%	25µM*	-22%
COc1ccc(Nc2cc3c(cn2)CN(Cc2ccncc2)CCN3)cn1	i	0%[70.6 µM]	-23%[138 µM]	?
Cc1ccncc1C(=O)NCC(=O)N1CCCCCNC(=O)CC1c1ccccc1 (stereo not drawn)	i	3%	2%	-3%
